The entries come from a sample that favours hits as a whole.
D1 mod – allosteric modulators of human D1 dopamine receptor | P21728 | HEK293 D1, CRE-luciferase, dopamine EC30 potentiation; actives deviate in either direction | B-score at 10 µM | 5.9% of 58,000 active;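 active means luminescence count or its row- and column-corrected plate score outside the 99.7% band of the plate's sample wells, on either side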
DAT uptake mod – modulates human dopamine transporter uptake under cocaine; Q01959; B-score at 10 µM; 1.3% of 110,000 active; LLC-PK1 hDAT cells, [14C]-dopamine uptake with cocaine IC80; actives deviate in either direction; AID 449768;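 active means Z score or B-score, a plate-position-corrected score, falls beyond the plate's 99.7% confidence bounds, in either direction; inactive means both scores lie inside the 99.7% bounds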
BAP1 block – inhibitors of human BAP1 deubiquitinase; Q92560; recombinant BAP1, Ub-AMC hydrolysis fluorescence kinetic; active compounds read low; calls only at 20 µM; 0.48% of 72,000 active; AID 436;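 active means activity remaining at or below 50% of control, provided the compound also passes the data quality filters; inactive means the rest, including low values that fail the filters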
Target sequence (Q92560 whole entry, looked up): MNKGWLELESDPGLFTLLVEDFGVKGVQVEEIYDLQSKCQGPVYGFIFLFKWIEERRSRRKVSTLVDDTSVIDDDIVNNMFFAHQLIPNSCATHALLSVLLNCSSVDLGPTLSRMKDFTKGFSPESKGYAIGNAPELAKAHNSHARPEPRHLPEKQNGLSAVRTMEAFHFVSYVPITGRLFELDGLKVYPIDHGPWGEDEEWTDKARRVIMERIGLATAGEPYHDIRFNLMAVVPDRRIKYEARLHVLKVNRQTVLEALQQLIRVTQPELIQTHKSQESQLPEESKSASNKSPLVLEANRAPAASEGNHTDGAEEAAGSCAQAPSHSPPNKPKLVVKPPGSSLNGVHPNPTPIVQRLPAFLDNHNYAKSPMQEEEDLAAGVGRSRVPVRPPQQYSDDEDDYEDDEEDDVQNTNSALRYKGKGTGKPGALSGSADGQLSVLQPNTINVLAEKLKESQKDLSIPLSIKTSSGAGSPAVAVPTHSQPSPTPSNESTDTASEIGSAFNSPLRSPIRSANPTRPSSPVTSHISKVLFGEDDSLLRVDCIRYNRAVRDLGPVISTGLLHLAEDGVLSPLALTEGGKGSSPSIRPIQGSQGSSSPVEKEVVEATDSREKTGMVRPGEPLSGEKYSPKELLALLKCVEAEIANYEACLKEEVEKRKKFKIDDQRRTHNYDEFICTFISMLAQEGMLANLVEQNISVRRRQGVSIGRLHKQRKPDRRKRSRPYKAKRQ
D1 PAM confirm – confirmation of human D1 dopamine receptor allosteric modulators; 88% of 2,200 active; shares compounds with D1 mod; luminescence at 10 µM; HEK293 D1 CRE-luciferase, dopamine EC30 potentiation; active compounds read high;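 active means luminescence in either of two replicates above the same-plate mean plus 3 SD of the low-dose dopamine control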
D1 ag no DA – D1 (human) signaling in absence of dopamine; shares compounds with D1 mod; HEK293 D1 CRE-luciferase, luminescence, no dopamine; active compounds read high; luminescence at 10 µM; 0.8% of 1,900 active; in the data active means luminescence above about 3900
Isoprot counter – isoproterenol response counter-screen activity for D1 modulators | shares compounds with D1 mod | AID 647 | HEK293 D1 CRE-luciferase, isoproterenol EC30 counter-screen; active compounds read high | 63% of 2,200 active | luminescence at 10 µM;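 active means luminescence in either replicate above plate mean of wells with a partly effective reference agonist dose plus 3 SD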;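 further: isoproterenol raises cAMP through native beta-adrenoceptor Gs so signal bypasses D1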
Each line names hits and unclear results; the compound was inactive in the other large screens (follow-up assays come after a bar, where shown).

COC(=O)[C@@H](NC(=O)N1CCN(c2cccc(C(F)(F)F)c2)CC1)C(C)C	none
Cc1nc(CSc2nc3[nH]ncc3c(=O)n2-c2ccccc2)cs1	D1 mod 4.62 | D1 PAM confirm 12732 | D1 ag no DA inactive | Isoprot counter 4244
Cn1c(=O)[nH]c(=O)c2c1nc(SCC(=O)Nc1ccccc1)n2Cc1ccccc1	none
CCOCCCn1c(=NC(C)=O)c(C(=O)OCC)cc2c(=O)n3ccccc3nc21	none
COc1cccc(C(=O)Nc2c3c(nn2-c2ccc(C)cc2)CSC3)c1OC	none (no result: D1 mod, DAT uptake mod)
NC(=O)c1cc(S(=O)(=O)N2CCOCC2)ccc1Cl	none (no result: D1 mod, DAT uptake mod)
c1ccc2c(c1)OCC(c1csc3ncnc(N4CCOCC4)c13)O2 (centres undefined)	D1 mod 3.8 | D1 PAM confirm inactive | D1 ag no DA inactive | Isoprot counter 3228
CCOC(=O)C1=C(C(=O)OCC)SC(=C2C(=S)C(C)(C)N(C(=O)C(F)(F)F)c3ccc(OCC)cc32)S1	none (no result: D1 mod, DAT uptake mod)
CC(C)c1cc(C(C)C)c(S(=O)NCCCN2CCOCC2)c(C(C)C)c1 (centres undefined)	none (no result: D1 mod, DAT uptake mod)
Cc1cccc(CSC2=NCCN2C(=O)c2ccco2)c1	D1 mod 3.77 | D1 PAM confirm 9944 | D1 ag no DA inactive | Isoprot counter inactive
COc1ccc(C(=O)Oc2ccc(Cl)c3cccnc23)cc1OC	none (no result: D1 mod, DAT uptake mod)
COc1ccc(N2Cc3cccc(C(=O)NC(C)CCc4ccco4)c3C2=O)cc1 (centres undefined)	D1 mod 3.4 | D1 PAM confirm 11280 | D1 ag no DA inactive | Isoprot counter 4192
CCOC(=O)c1ccc2nc(NC(=O)C(C)C)sc2c1	D1 mod 5.38 | D1 PAM confirm inactive | D1 ag no DA inactive | Isoprot counter inactive
CCOc1ccc(N=C2SC(C(=O)Nc3ccc(C(=O)O)cc3)CC(=O)N2C)cc1 (centres undefined)	none (no result: D1 mod, DAT uptake mod)
COc1cccc(Cn2nnc(C(=O)NCc3ccccc3Cl)c2N)c1	D1 mod 6.78 | D1 PAM confirm 16056 | D1 ag no DA inactive | Isoprot counter 4360
CCOC(=O)C1CCCN(CC(=O)Nc2c(C(=O)OC)[nH]c3ccc(C)cc23)C1 (centres undefined)	none
CCCCCCNC(=O)C1CC(=O)N(c2ccc(C)c(Cl)c2)C1 (centres undefined)	none (no result: D1 mod, DAT uptake mod)
Cc1nc2c(cc(Oc3ccc(S(=O)(=O)N4CCOCC4)cn3)c3ccsc32)s1	D1 mod 8.47 | D1 PAM confirm 12244 | D1 ag no DA inactive | Isoprot counter 3524
N#Cc1c(N2CCN(C(=O)c3ccco3)CC2)nc(-c2ccccc2)c2c1CCCC2	D1 mod 2.78 (not shown: BAP1 block) | D1 PAM confirm 13716 | D1 ag no DA inactive | Isoprot counter 4224
CCOC(=O)c1cc2c(=O)n3ccccc3nc2n(CCOC)c1=NC(=O)C(C)(C)C	none (no result: BAP1 block)
CCCCCC/C(=N/O)c1ccccn1	none
CCCC(=O)c1c(NC(C)C)cc(C)oc1=O	D1 mod 5.68 | D1 PAM confirm 12004 | D1 ag no DA inactive | Isoprot counter 4408
CCn1c2ccccc2c2nc3cc(S(=O)(=O)N4CCOCC4)ccc3nc21	D1 mod 6.46 (no result: DAT uptake mod) | D1 PAM confirm 15708 | D1 ag no DA inactive | Isoprot counter 4156
Cc1cc(NCCO)n2c(nc3ccccc32)c1C#N	none (no result: D1 mod, DAT uptake mod)
COc1ccc(NC(=O)c2ccccn2)cc1	none (no result: D1 mod, BAP1 block)
Cc1ccc(S(=O)(=O)N(Cc2ccccc2)c2ccccc2)cc1	none (no result: D1 mod, DAT uptake mod)
CC(C)c1cc(N2CCN(C(=O)c3ccco3)CC2)n2c(nc3ccccc32)c1C#N	D1 mod 5.95 | D1 PAM confirm 8868 | Isoprot counter 3008
Cc1nc(NCCc2ccc(S(N)(=O)=O)cc2)c2c(C)c(C)sc2n1	none (no result: D1 mod, BAP1 block)
COc1nc(OC)nc(N2CCCCCC2)n1	none (no result: D1 mod, BAP1 block)
COCCNC(=O)c1cc(-c2ccc(OC)c(OC)c2)on1	D1 mod 15 | D1 PAM confirm 15388 | D1 ag no DA inactive | Isoprot counter 3480
COc1ccc2nc(NC(=O)c3ccc(C#N)cc3)sc2c1	none (no result: D1 mod, DAT uptake mod)
O=C(C(Sc1ccccc1)c1ccccc1)N1CCCCCC1 (centres undefined)	none (no result: D1 mod, DAT uptake mod)
O=C(O)c1ccccc1C(=O)Nc1ccc2c(c1)OCCO2	none (no result: D1 mod, DAT uptake mod)
O=C(c1ccco1)N1CCN(c2nc(C3CC3)nc3sc4c(c23)CCCC4)CC1	D1 mod 6.88 | D1 PAM confirm 15256 | D1 ag no DA inactive | Isoprot counter inactive
O=C(Cc1ccccc1)Nc1nnc(-c2ccccc2I)s1	none (no result: D1 mod, DAT uptake mod)
COc1c(S(=O)(=O)N2CCCC2)ccc(Cl)c1Cl	D1 mod 5.4 | D1 PAM confirm 10616 | D1 ag no DA inactive | Isoprot counter 3288
COc1cccc(-n2c(SCC#N)nnc2-c2cnccn2)c1	none
COc1ccc(S(=O)(=O)N2CCCCCC2)cc1C(=O)OCc1c(C)noc1C	D1 mod 4.27 | D1 PAM confirm 9164 | D1 ag no DA inactive | Isoprot counter 5664
C=CCN1CN(S(=O)(=O)c2cccs2)c2nc3ccccc3nc21	D1 mod 6 | D1 PAM confirm 14144 | D1 ag no DA inactive | Isoprot counter 3188
CC(=O)Nc1ccc(S(=O)(=O)N(C2=NCC(C)S2)c2ccccc2)cc1 (centres undefined)	D1 mod 19.1 | D1 PAM confirm inactive | D1 ag no DA inactive | Isoprot counter inactive
Cn1cnc2c1c(=O)n(Cc1ccc(F)cc1Cl)c(=O)n2C	D1 mod 3.98 | D1 PAM confirm 6528 | D1 ag no DA inactive | Isoprot counter inactive
O=C(NCc1ccc2c(c1)OCO2)c1cccc2c1C(=O)N(C1CCCCC1)C2	D1 mod 5.99 | D1 PAM confirm 10552 | D1 ag no DA inactive | Isoprot counter 4384
COc1ccccc1N1CCN(S(=O)(=O)c2ccc3c4c(cccc24)C(=O)N3)CC1	none (no result: D1 mod)
NC(=O)c1cc2cc([N+](=O)[O-])ccc2oc1=Nc1cccc(F)c1	none (no result: D1 mod, DAT uptake mod)
Cc1ccc(Cn2c(CN(C)Cc3ccccc3)nc3c2c(=O)n(C)c(=O)n3C)cc1	D1 mod 4.93 | D1 PAM confirm 8728 | D1 ag no DA inactive | Isoprot counter 3552
COC(=O)C1CCN(C(=O)COc2cc3sc(C)nc3c3sccc23)CC1	none
Cc1c(Cl)c([N+](=O)[O-])nn1CC(=O)Nc1ccc(OC(F)(F)F)cc1	none (no result: D1 mod, DAT uptake mod)
COc1ccc(C2C=C(Nc3ccc(C)cc3)C(=O)N2c2ccc(C)cc2)c(OC)c1 (centres undefined)	none (no result: D1 mod, DAT uptake mod)
CCOC(=O)C1CCCN(C(=O)c2cc(Cl)ccc2Cl)C1 (centres undefined)	D1 mod 4.2 | D1 PAM confirm 5420 | D1 ag no DA inactive | Isoprot counter inactive
Cc1cc(C)n(-c2nc3c(c(=O)[nH]c(=O)n3C)n2CCc2ccccc2)n1	none
Cc1ccc(NS(=O)(=O)c2cc(C(=O)Nc3ccc(C(=O)O)cc3)ccc2C)cc1	none (no result: D1 mod, DAT uptake mod)
CCC(C)(C(=O)NC1CCCC1)N(Cc1ccco1)C(=O)c1ccccn1 (centres undefined)	none
CCOC(=O)CSc1nc2ccccc2c(=O)n1Cc1ccco1	none (no result: D1 mod)
COc1cc([N+](=O)[O-])cc(C=Nc2cccc(C(=O)Nc3cccc4ccccc34)c2)c1O	none (no result: D1 mod, DAT uptake mod)
Cc1nc2c(C(=O)O)cnn2c(C)c1Cc1ccccc1F	none
COc1ccc(OC)c2sc(NC(=O)c3ccc(Cl)s3)nc12	none
CCn1cc(C(=O)N2CCN(Cc3ccc4c(c3)OCO4)CC2)c(=O)c2ccc(C)nc21	none (no result: D1 mod, BAP1 block)
